Sampled rows, rich in hits. Any-hit rate of the full collection: about 2.8%.
Shn3 3UTR inh = reduction of Shn3 3'UTR firefly luciferase signal, primary screen, Schnurri-3 inhibitor project, cell-based, Clone20 osteoblasts, set 2; Clone20 osteoblast Shn3 3'UTR firefly luciferase, 24 h; inhibition, % at 12.5 µM; hit rate 0.52% among 360,000; AID 588674, 2011;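 active = mean inhibition of at least 75% with every replicate also reaching 75%; inconclusive = mean inhibition at least 75% but some replicate below; inactive = mean inhibition below 75%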;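 also: 0% = median of neutral control wells and 100% = pilot-screen positive control compound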
Glyco luc inh = increase of ERlucT glycosylation luciferase signal, primary screen, N-linked glycosylation inhibitor project, D54 ERlucT cells, luminescence, set 2 | D54 ERlucT glycosylation luciferase reporter, 24 h; percent of 100 nM tunicamycin response | reporter increase, % at 12.5 µM | hit rate 0.23% among 360,000 | AID 588692, 2011;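 active = mean luciferase reporter signal, scaled so untreated is 0 and the glycosylation-blocking control 100, at or above a set limit in every replicate; inconclusive = mean reaches the limit but not every replicate does; inactive = mean below the limit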;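 also: luciferase carries N-glycosylation sites so blocking glycosylation raises the light; 0% = median of neutral control wells and 100% = median of 100 nM tunicamycin wells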
PAX8 reporter = inhibitors of PAX8-driven TPO luciferase reporter, primary screen, RMG-I cells, single concentration | inhibition, % at 12.6 µM | SteadyGlo, 24 h | hit rate 1.2% among 360,000;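 active = mean replicate inhibition at least 60% with every replicate also reaching 60%; inconclusive = only one of the two criteria is met; inactive = mean below 60% and not all replicates reaching 60%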;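 also: luciferase light reporting Pax8 driven TPO promoter activity; plate controls were median of neutral control wells for no effect and mitoxantrone controls for full effect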
EBV LMP1 NFkB = EBV LMP1-driven NF-kappaB luciferase reporter inhibitors, primary screen, cell-based, luminescence, single point. inhibition, % at 12.5 µM. LMP1-induced NF-kappaB luciferase reporter cells. AID 504558, 2011. hit rate 0.69% among 350,000; in the data active = inhibition above about 41%; inconclusive = no clear call, values can overlap the other calls;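 also: 0% = neutral control wells and 100% = reference inhibitor control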
NSD2 HMT inh = NSD2 histone methyltransferase inhibitors, primary screen, biochemical, AlphaScreen, single concentration, set 2; inhibition, % at 12.5 µM; NSD2 peptide methylation, 120 min; hit rate 0.54% among 310,000; Histone-lysine N-methyltransferase NSD2 (Homo sapiens), O96028; AID 743445, 2014; in the data active = inhibition above about 50%
Target sequence (O96028 whole entry, looked up): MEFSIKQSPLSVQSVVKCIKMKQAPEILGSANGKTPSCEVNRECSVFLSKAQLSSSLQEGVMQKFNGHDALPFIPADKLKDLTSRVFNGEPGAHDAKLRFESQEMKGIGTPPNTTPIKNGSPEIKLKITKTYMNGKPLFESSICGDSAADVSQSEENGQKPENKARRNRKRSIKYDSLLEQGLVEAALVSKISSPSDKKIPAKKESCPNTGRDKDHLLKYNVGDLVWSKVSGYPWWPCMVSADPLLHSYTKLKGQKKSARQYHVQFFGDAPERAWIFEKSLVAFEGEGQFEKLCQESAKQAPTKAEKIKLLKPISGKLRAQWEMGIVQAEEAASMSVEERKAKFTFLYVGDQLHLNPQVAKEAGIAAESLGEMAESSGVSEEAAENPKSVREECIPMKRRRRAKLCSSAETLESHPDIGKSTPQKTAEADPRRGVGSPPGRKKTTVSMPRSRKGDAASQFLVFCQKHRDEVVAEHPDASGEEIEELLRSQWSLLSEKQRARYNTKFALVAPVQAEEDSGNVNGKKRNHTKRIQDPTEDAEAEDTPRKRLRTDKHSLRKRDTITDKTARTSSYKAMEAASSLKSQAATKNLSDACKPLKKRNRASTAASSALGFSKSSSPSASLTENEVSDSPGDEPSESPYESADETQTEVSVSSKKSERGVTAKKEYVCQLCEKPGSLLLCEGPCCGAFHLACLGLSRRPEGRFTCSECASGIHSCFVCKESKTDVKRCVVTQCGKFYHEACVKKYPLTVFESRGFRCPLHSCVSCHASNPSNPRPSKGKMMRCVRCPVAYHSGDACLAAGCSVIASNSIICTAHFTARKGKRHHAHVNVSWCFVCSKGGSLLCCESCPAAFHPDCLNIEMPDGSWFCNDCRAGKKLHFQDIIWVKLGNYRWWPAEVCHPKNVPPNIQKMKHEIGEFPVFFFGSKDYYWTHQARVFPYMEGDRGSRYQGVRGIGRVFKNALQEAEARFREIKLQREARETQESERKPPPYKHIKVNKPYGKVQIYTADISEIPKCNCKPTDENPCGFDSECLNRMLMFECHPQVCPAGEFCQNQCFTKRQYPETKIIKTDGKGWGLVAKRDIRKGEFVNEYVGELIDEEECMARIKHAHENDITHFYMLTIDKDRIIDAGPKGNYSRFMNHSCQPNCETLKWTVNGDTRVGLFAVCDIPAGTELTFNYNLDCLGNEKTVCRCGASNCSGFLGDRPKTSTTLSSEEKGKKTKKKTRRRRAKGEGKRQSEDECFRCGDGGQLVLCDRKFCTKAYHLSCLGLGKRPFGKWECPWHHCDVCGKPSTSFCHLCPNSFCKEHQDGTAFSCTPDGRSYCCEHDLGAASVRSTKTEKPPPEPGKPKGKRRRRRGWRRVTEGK
HIV Env fusion = inhibitors of HIV-1 Env-driven cell-cell fusion, primary screen, HeLa-JRFL effector, CEM21 target cells, luciferase; inhibition, % at 12.3 µM; hit rate 1.1% among 360,000; AID 651610, 2012;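 active = mean replicate inhibition score of at least 50 and every replicate individually at or above 50; inconclusive = only one of the two criteria met; inactive = mean below 50 and not all replicates reaching 50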;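 also: 0% = plate neutral controls and 100% = maraviroc near 300 nM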
Active calls of the source: *; ? = inconclusive; / = not tested or not shown; ! = not confirmed by another sample; [ ] = another dose, or the depositor's remark.

SMILES | Shn3 3UTR inh | Glyco luc inh | PAX8 reporter | EBV LMP1 NFkB | NSD2 HMT inh | HIV Env fusion
C[C@H](CO)N1C[C@H](C)[C@H](CN(C)S(=O)(=O)c2ccc(Cl)cc2)Oc2c(NC(=O)c3ccc(-c4nccs4)cc3)cccc2C1=O | / | / | 40.4 | / | / | 13.2[16.7 µM]
C/C(=N\NC(=O)c1ccccc1-n1cccc1)c1ccccn1 | 93.0* | -2.0 | 70.5* | 8.2 | 0.0 | 4.1
C[C@@H]1CN([C@H](C)CO)C(=O)c2cc(NC(=O)Cc3ccccc3)ccc2O[C@@H](C)CCCCO[C@H]1CN(C)Cc1ccc(Cl)c(Cl)c1 | / | / | 97.2* | / | / | 26.4[16.7 µM]
CCNC(=O)C1CCCN(C(=O)c2ccccc2F)CC1 (stereo not given) | -19.4 | 1.2 | -6.6 | / | 0.7 | -6.7
COc1ccc(C(=O)Nn2c(SCC(=O)NC3CCCCC3)nc3ccccc3c2=O)cc1 | 15.2 | -17.1 | -11.2 | 54.6* | -0.2 | -49.3
CC(C)NC(=O)Nc1ccc2c(c1)CC(=O)N([C@@H](C)CO)C[C@H](C)[C@@H](CN(C)S(=O)(=O)c1cccs1)O2 | / | / | 21.7 | / | / | -3.6[16.7 µM]
O=[N+]([O-])c1ccc(O)c(/C=N/Nc2nn[nH]n2)c1 | -9.0 | 1.3 | 3.4 | 7.6 | 9.6 | 11.8
O=C(CCl)Nc1ccc(Oc2cnc3ccccc3n2)cc1 | -7.6 | -12.9 | / | -8.6 | -1.1 | 55.5*
C[C@@H]1CN([C@@H](C)CO)C(=O)c2cc(NC(=O)Cc3ccccc3)ccc2O[C@@H]1CN(C)S(=O)(=O)c1ccc(F)cc1 | / | / | 0.0 | / | / | /
Cc1ccc(S(=O)(=O)c2ccc([N+](=O)[O-])o2)cc1 | 95.0* | -19.3 | 126.6* | ? | 1.1 | -198.2
CC[n+]1ccccc1/C=C/c1ccc(N(C)C)cc1 | 80.0 | -5.0 | 49.3 | 8.8 | 11.2 | ?
Nc1ncnc2c1c(-c1ccc(Oc3ccccc3)cc1)cn2C1CCCC1 | 89.8* | -0.8 | 27.3 | 47.5* | / | -5.6
O=C(N/N=C(\c1ccccc1)c1ccccn1)c1cccc([N+](=O)[O-])c1 | 91.6* | -13.7 | / | 35.8 | / | /
C[C@@H]1CN([C@H](C)CO)C(=O)c2cc(NC(=O)CCN3CCOCC3)ccc2O[C@H]1CN(C)S(=O)(=O)c1cccs1 | / | / | 8.6 | / | / | -11.0[16.7 µM]
O=C(C[C@H]1C[C@@H]2c3cc(NS(=O)(=O)c4ccc(F)cc4)ccc3O[C@@H]2[C@@H](CO)O1)NCc1ccc(-c2ccccc2)cc1 | / | / | 84.2* | / | / | 71.1*[16.7 µM]
CCc1ccc(/C=C2\SC(=S)N(CCCC(=O)Nc3ccccn3)C2=O)cc1 | 36.3 | -3.7 | / | 51.8* | -1.3 | /
COc1ccc(C(=O)CCN2CCN(c3ccccc3F)CC2)cc1 | -2.3 | -2.2 | 77.7* | 5.4 | 10.8 | 9.8
NC(=O)CC(NC(=O)Cc1ccc(Cl)cc1)c1ccc(NC2CCCC2)c([N+](=O)[O-])c1 (stereo not given) | 14.4 | 49.0* | 19.0 | 13.9 | / | 8.1
CCc1ccc(C(=O)Nc2nc3ccccc3[nH]2)cc1 | 51.5 | -18.5 | 75.8* | 68.6* | 3.4 | -194.5
C[C@@H]1CN([C@H](C)CO)C(=O)c2cc(NS(=O)(=O)c3cccs3)ccc2O[C@@H]1CN(C)S(=O)(=O)c1ccccc1 | / | / | 1.0 | / | / | -5.0[16.7 µM]
CN(C)CCCN1C(=O)c2cccc3c(Br)ccc(c23)C1=O | 6.2 | 40.0* | 6.4 | -21.3 | 13.8 | -77.4
O=C(c1ccc(F)cc1)N1CC(=O)N2[C@H](CO)[C@H](c3ccc(-c4cccnc4)cc3)[C@H]2C1 | / | / | 2.4 | / | / | /
C[C@@H]1CN([C@@H](C)CO)C(=O)c2cc(NC(=O)C3CCCCC3)ccc2O[C@H]1CN(C)C(=O)Nc1ccccc1 | / | / | 8.3 | / | / | /
C[C@H]1CN([C@@H](C)CO)C(=O)c2cc(NC(=O)C3CC3)ccc2O[C@@H]1CN(C)Cc1ccc(C(=O)O)cc1 | / | / | -17.2 | / | / | -9.1[16.7 µM]
Cc1ccc(S(=O)(=O)N(C)C[C@@H]2Oc3ccc(NC(=O)Nc4ccc5c(c4)OCO5)cc3C(=O)N([C@H](C)CO)C[C@@H]2C)cc1 | / | / | -23.9 | / | / | 60.1*[16.7 µM]
SMILES | Shn3 3UTR inh | Glyco luc inh | PAX8 reporter | EBV LMP1 NFkB | NSD2 HMT inh | HIV Env fusion
Fc1ccc2[nH]c3c(N4CCc5ccccc5C4)ncnc3c2c1 | 86.9* | 3.6 | 9.5 | / | -0.5 | 42.3
COc1ccccc1Nc1nc(N)nc(CCl)n1 | -12.9 | -0.2 | 105.4* | -5.8 | 0.4 | -9.4
Cc1ccc(S(=O)(=O)N2C[C@H]3[C@H]4C(=O)N(C5CCCCC5)C(=O)[C@H]4CC(=O)[C@H]3[C@@H]2c2cccc3ccccc23)cc1 | 14.7 | -2.4 | -3.6 | / | / | 34.9
CNC[C@@H]1Oc2ccc(NC(=O)C3CC3)cc2CC(=O)N([C@H](C)CO)C[C@@H]1C | / | / | -7.4 | / | / | -11.9[16.7 µM]
CC(=O)Nc1nc(-c2ccc3c(c2)CC(C)N3C(=O)C2CC2)c(C)s1 (stereo not given) | -108.3 | -6.5 | -7.3 | 78.9* | 6.8 | 58.6*
CC1=C(N2CCOCC2)CCC1=O | 8.6 | 4.2 | 1.7 | -10.6 | / | -5.0
CS(=O)(=O)Nc1ccc2c(c1)[C@H]1C[C@@H](CC(=O)N3CCc4ccccc4C3)O[C@@H](CO)[C@H]1O2 | / | / | 1.9 | / | / | 1.2[16.7 µM]
C[C@H](CO)N1C[C@H](C)[C@H](CN(C)C(=O)Nc2ccc(F)cc2)OCc2ccccc2-c2c(n(C)c3ccccc23)C1=O | -6.1 | -0.8 | -6.7 | -5.2 | / | 90.4*![16.7 µM]
O=C(C[C@H]1CC[C@@H]2[C@H](COC[C@H](O)CN2C(=O)c2ccccc2F)O1)N1CCOCC1 | / | / | 0.7 | / | / | /
CC1C/C(=C/c2cccs2)C(=O)/C(=C/c2cccs2)C1 (stereo not given) | -33.8 | 0.5 | 71.6* | -4.8 | 31.3 | /
CC(C)N(Cc1nc(-c2ccccc2)no1)C(=O)CN(C)S(=O)(=O)c1ccc(Br)cc1 | 9.2 | -2.3 | / | -18.8 | 0.1 | 69.6*
C[C@@H]1CN([C@@H](C)CO)C(=O)Cc2cc(NC(=O)CCC(F)(F)F)ccc2O[C@@H]1CN(C)Cc1ccc(Oc2ccccc2)cc1 | / | / | -6.6 | / | / | 4.2[16.7 µM]
CCn1cc(C2Nc3ccccc3C(=O)N2O)c(C)n1 (stereo not given) | -12.3 | 1.2 | / | 47.3* | -1.2 | /
COCc1nn2c(N)c(C#N)cnc2c1-c1ccccc1 | 95.5* | -1.4 | / | 0.1 | -1.0 | /
O=C(O)Cn1ncc2ccccc2c1=O | 1.4 | 1.8 | -5.6 | -16.7 | -1.7 | 3.4
CN(CC(=O)Nc1cccc(F)c1)CC(=O)N(C)CC(=O)Nc1ccccc1Br | -21.0 | 1.8 | 17.5 | 73.0* | 1.3 | /
Cc1ccc(-c2nc(CSCC(=O)N3CCCC3)c(C)o2)cc1 | -23.1 | 0.7 | / | -5.9 | 1.4 | -42.1
